{
  "source": "PubChem BioAssay AID1460",
  "about": "(National Center for Advancing Translational Sciences (NCATS), 2008)",
  "note": "The whole screen tested about 270,000 compounds, of which about 5,800 (2.1%) were called active. Where a call stands in place of a potency, no number is given. Another 16% or so got no clear call; they are omitted. The call rests on the fitted dose curve; in most records, active means well fitted inhibition curve with a large enough effect; inconclusive means small, poorly fitted or top-dose-only effect; inactive means flat fitted curve, though single readings scatter. This excerpt belongs to a sample that is enriched for actives. Potency means the concentration at half of the fitted maximal effect.",
  "data": [
    {"molecular_target": "Microtubule-associated protein tau (Homo sapiens) (UniProt P10636)", "sequence (P10636 561-689 P618L limits assumed)": "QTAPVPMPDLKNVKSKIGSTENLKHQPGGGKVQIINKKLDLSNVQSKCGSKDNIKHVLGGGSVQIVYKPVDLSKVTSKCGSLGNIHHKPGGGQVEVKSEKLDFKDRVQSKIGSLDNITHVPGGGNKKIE", "assay": "qHTS for Inhibitors of Tau Fibril Formation, Thioflavin T Binding; further: nearly all actives have a fitted effect of over 55% in size", "conditions": "recombinant tau K18 P301L (four-repeat tau fragment), heparin-induced fibrillization, ThT fluorescence; series mostly up to 57.4 µM", "summary_of_the_method": "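Tau K18 P301L fragment (15 uM unlabeled plus 0.24 uM Alexa 594-labeled) in 100 mM sodium acetate pH 7 with compound, fibrillization induced by 20 uM heparin for 6 hr at 37 C. Thioflavin T (30 uM) added, fluorescence read after 1 hr (ex 450, em 510 nm).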", "values": [
      {"smiles": "COc1ccccc1CNS(=O)(=O)c1cc(Br)cc2c1N(C(C)=O)C(C)C2", "note": "(stereo not given)", "Potency": "inactive"},
      {"smiles": "CC(=O)NC(Cc1ccccc1)C(=O)NC1CCN(c2ncccc2[N+](=O)[O-])CC1", "note": "(stereo not given)", "Potency": "inactive"},
      {"smiles": "COc1cccc(CNS(=O)(=O)c2cc3c(cc2C)n(C)c(=O)c(=O)n3C)c1", "Potency": "inactive"},
      {"smiles": "CCOc1ccccc1NC(=O)Cn1c(=O)n(Cc2ccccc2)c(=O)c2c(C)c(C(=O)N(C)C)sc21", "Potency": "inactive"},
      {"smiles": "COc1ccc(S(=O)(=O)NCC(c2ccc(N(C)C)cc2)N2CCCC2)cc1", "note": "(stereo not given)", "Potency": "inactive"},
      {"smiles": "COc1ccc(-c2nn3c(=O)cc(CN4CCN(C(=O)c5ccc(OC)c(OC)c5)CC4)nc3s2)cc1", "Potency": "inactive"},
      {"smiles": "COc1ccc2oc(=O)c(C(=O)O)cc2c1", "Potency": "inactive"},
      {"smiles": "COc1ccc(/C=C/C(=O)c2cc(Br)ccc(=O)c2O)cc1", "Potency": "4.47 µM (active)"},
      {"smiles": "O=C(CSc1oc(-c2ccco2)nc1S(=O)(=O)c1ccccc1)c1ccc(Cl)cc1", "Potency": "inactive"},
      {"smiles": "CC(=O)N1CCCc2cc(S(=O)(=O)Nc3ccc(Cl)cc3F)ccc21", "Potency": "inactive"},
      {"smiles": "CCC(Sc1nc2n[nH]c(C)c2c(=N)n1-c1ccccc1Cl)C(=O)N(CC)CC", "note": "(stereo not given)", "Potency": "inactive"},
      {"smiles": "Cc1ccc(-c2nc(SCc3ccc(Br)cc3)n3[nH]c(=O)cc3n2)cc1", "Potency": "inactive"},
      {"smiles": "CCOC(=O)N1CCN(CC(=O)Nc2cc(C)nn2-c2nc3ccccc3s2)CC1", "Potency": "inactive"},
      {"smiles": "CCOC(=O)Cc1csc(NC(=O)CSc2nc(C)cc(=O)[nH]2)n1", "Potency": "28.2 µM (active)"},
      {"smiles": "CCOc1ccc(C(NC(=O)c2cc(OC)c(OC)c(OC)c2)c2cc(Cl)c3cccnc3c2O)cc1", "note": "(stereo not given)", "Potency": "inactive"},
      {"smiles": "CCOc1ccc(NC(=O)c2cc(S(=O)(=O)N3CCCC3)c[nH]2)cc1", "Potency": "inactive"},
      {"smiles": "COc1ccccc1C1/C(=C(/O)c2ccc(OC(C)C)cc2)C(=O)C(=O)N1c1cc(C)on1", "note": "(stereo not given)", "Potency": "inactive"},
      {"smiles": "O=C1OC(NC(=O)c2ccccc2)C(N2CCOCC2)=C1Cl", "note": "(stereo not given)", "Potency": "inactive"},
      {"smiles": "O=C(NC1CC(=O)N(c2ccc(F)cc2)C1)c1ccc(S(=O)(=O)N2CCCC2)cc1", "note": "(stereo not given)", "Potency": "inactive"},
      {"smiles": "CC(=O)N/C(=C/c1ccc(Cl)cc1)C(=O)NCCc1c[nH]c2ccccc12", "Potency": "inactive"},
      {"smiles": "C#CCN1C(=O)C(O)(CC(=O)c2cc(OC)ccc2OC)c2ccccc21", "note": "(stereo not given)", "Potency": "inactive"},
      {"smiles": "COc1cc(C=O)c(Br)cc1OCC(=O)NCc1ccccc1", "Potency": "inactive"},
      {"smiles": "Cc1ccc(C(=O)c2ccc(N3CCN(C)CC3)c([N+](=O)[O-])c2)cc1", "Potency": "inactive"},
      {"smiles": "Cc1[nH]n(-c2ccc(Cl)cc2)c(=O)c1/C=N/n1c(C)nc2ccccc2c1=O", "Potency": "inactive"},
      {"smiles": "CCOC(=O)c1ccc(N2C(=O)c3n[nH]c(-c4ccco4)c3C2c2ccc(O)cc2)cc1", "note": "(stereo not given)", "Potency": "inactive"},
      {"smiles": "Cc1ccnc(SCC(N)=O)n1", "Potency": "inactive"},
      {"smiles": "COc1ccc(CNC(=O)COCc2cc(-c3cccs3)on2)cc1OC", "Potency": "inactive"},
      {"smiles": "O=C(Nc1ccc(F)cc1F)c1cnn(-c2ccc(F)cc2)c1-n1cccc1", "Potency": "inactive"},
      {"smiles": "Cc1cccc(S(=O)(=O)CC(=O)Nc2nc(-c3ccccc3)cs2)c1", "Potency": "inactive"},
      {"smiles": "Cc1cccc(-n2c(=O)c3c(c4cc(C)ccc4n3C)n(CC(=O)Nc3ccccc3Cl)c2=O)c1", "Potency": "inactive"},
      {"smiles": "O=C(c1cccc(Br)c1)N1CCN(Cc2cc(=O)n3nc(-c4ccccc4)sc3n2)CC1", "Potency": "inactive"},
      {"smiles": "Cc1ccc(NC(=O)Cn2nnc3sc4c(c3c2=O)CCC(C)C4)cc1", "note": "(stereo not given)", "Potency": "inactive"},
      {"smiles": "COc1ccc(S(=O)(=O)c2c(Nc3ccc(C)cc3)sc(C(=O)c3ccc(C)cc3)c2N)cc1", "Potency": "inactive"},
      {"smiles": "Cc1cccc(CC(=O)Nc2cccc(-c3cn4cccnc4n3)c2)c1", "Potency": "inactive"},
      {"smiles": "CN(C)c1ccc(N/C=C/C(=O)C(F)(F)F)cc1", "Potency": "10 µM (active)"},
      {"smiles": "O=C1CN(C(=O)Nc2ccccc2C(F)(F)F)C(c2ccccc2)c2c(sc3c2CCCC3)N1", "note": "(stereo not given)", "Potency": "inactive"},
      {"smiles": "O=C(Nc1ccccc1F)C(c1ccccc1)N1Cc2ccccc2C1=O", "note": "(stereo not given)", "Potency": "inactive"},
      {"smiles": "COc1ccc(-c2nc3scc(CCNS(=O)(=O)c4cc(F)ccc4OC)n3n2)cc1OC", "Potency": "inactive"},
      {"smiles": "CCOc1ccc(C(=O)Nc2ccc3nc4c(c(Nc5ccccc5OC)c3c2)CCCC4)cc1", "Potency": "14.1 µM (active)"},
      {"smiles": "COc1ccc(/C=N/N=C2/C(=O)Nc3ccccc32)cc1O", "Potency": "10 µM (active)"},
      {"smiles": "O=[N+]([O-])c1cccc2ncccc12", "Potency": "inactive"},
      {"smiles": "O=C(Nc1nc2ccccc2s1)c1ccc2c(c1)OCO2", "Potency": "inactive"},
      {"smiles": "CCc1nc(-c2cc(S(=O)(=O)N3CCN(c4ccc(OC)cc4)CC3)ccc2OC)no1", "Potency": "28.2 µM (active)"},
      {"smiles": "CCn1cc(C(=O)NCCc2ccccc2)c(=O)c2cc(S(=O)(=O)N3CCCCCC3)ccc21", "Potency": "inactive"},
      {"smiles": "COc1cc(CNC2CCCC2)c(Br)cc1OCc1ccccc1", "Potency": "inactive"},
      {"smiles": "O=C(O)/C=C/C(=O)NNc1ccc([N+](=O)[O-])cc1", "Potency": "15.8 µM (active)"},
      {"smiles": "O=C(CN1CCN(c2ccccn2)CC1)N1CCc2ccccc21", "Potency": "inactive"},
      {"smiles": "Oc1ccc(N=Cc2c(O)ccc3ccccc23)cc1", "Potency": "12.6 µM (active)"},
      {"smiles": "O=C(N/N=C\\c1ccc(Br)cc1)c1ccc(Cn2cccn2)o1", "Potency": "inactive"},
      {"smiles": "CC/C(O)=N\\S(=O)(=O)c1ccc(N=NN(C)C)cc1", "Potency": "inactive"},
      {"smiles": "Cc1ccc(CCNC(=O)Cn2c(-c3cccs3)cc3cc(F)ccc32)cc1", "Potency": "inactive"},
      {"smiles": "CC(=O)Nc1ccc(S(=O)(=O)N2CCN(c3ccccc3)CC2)cc1", "Potency": "inactive"},
      {"smiles": "Cc1c(/C=N/N2C(=O)C3C4C=CC(C4)C3C2=O)c2ccccc2n1C", "note": "(stereo not given)", "Potency": "inactive"},
      {"smiles": "COC(=O)c1sc(=S)n(-c2ccccc2)c1N", "Potency": "inactive"},
      {"smiles": "CCc1nc(NCCO)c(C#N)c2c1CCCC2", "Potency": "inactive"},
      {"smiles": "COc1ccc(CNC(=O)CSc2n[nH]c(-c3ccc(F)cc3)n2)cc1", "Potency": "inactive"},
      {"smiles": "CCOC(=O)c1csc(NC(=O)Nc2cccc(OC)c2)n1", "Potency": "inactive"},
      {"smiles": "O=c1[nH]c2ccccc2n2c(-c3ccccc3)nnc12", "Potency": "10 µM (active)"},
      {"smiles": "Oc1ccc(/C=N/Nc2nc(-c3ccccc3F)nc3ccccc23)c(O)c1", "Potency": "4.47 µM (active)"},
      {"smiles": "COc1ccc(-n2c(=O)c3sc4ccccc4c3n(CC(=O)Nc3cccc(C)c3)c2=O)cc1", "Potency": "inactive"},
      {"smiles": "COc1ccccc1CN1CCC(CNC(=O)c2cnn(-c3cccc(Cl)c3)c2C2CCN(C(=O)OC(C)(C)C)CC2)CC1", "Potency": "inactive"},
      {"smiles": "COc1cc(C(CC(=O)NCCC(C)C)N2Cc3ccccc3C2=O)cc(OC)c1OC", "note": "(stereo not given)", "Potency": "inactive"},
      {"smiles": "CCOc1ccc2nc(NC(=O)c3cc([N+](=O)[O-])ccc3N3CCOCC3)sc2c1", "Potency": "3.16 µM (active)"},
      {"smiles": "CCCCn1c(=O)c2oc3ccccc3c2n(CC(=O)Nc2ccccc2OC)c1=O", "Potency": "inactive"},
      {"smiles": "CCC(C)NC(=O)C1c2ccccc2Oc2ccccc21", "note": "(stereo not given)", "Potency": "inactive"}
    ]}
  ]
}
